# Measurements reported in PMC8384837, “Expanding the binding specificity for RNA recognition by a PUF domain”.
# Columns and labels:
# Test in all cases: yeast three-hybrid, YBZ-1, SC-Leu-His + 0.5 mM 3-AT, 4 days
# Settings in all cases: tags: N-Gal4 AD-HA kept; label: inside an RPR1-promoter hybrid RNA with tandem MS2 sites; ssRNA
# [1] = target: PUM1 PUF domain R7-ECA (Homo sapiens, UniProt Q14671 828-1176, S1079E;N1080C;E1083A)
# Method in brief: (§1)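 The interaction score is the log change in variant frequency from input to selection. Scores were computed in log2 with a pseudocount of 1 for absent variants, using Illumina sequencing of PCR-amplified repeat regions. The input came from four days on SC-Leu and the selection from four days on SC-Leu-His + 0.5 mM 3-AT. The cells were strain YBZ-1 (LexA–MS2 coat fusion, HIS3 reporter) co-expressing Pumilio-1 PUF domain libraries and matching RNA elements from a centromeric plasmid.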
# [2] = target: PUM1 PUF domain R5-RQR (Homo sapiens, UniProt Q14671 828-1176, C1007R;R1008Q;Q1011R)
# Method in brief: as §1
# [3] = target: PUM1 PUF domain R3-ARV (Homo sapiens, UniProt Q14671 828-1176, C935A;Q939V)
# Method in brief: as §1
# [4] = target: PUM1 PUF domain R1-RVE (Homo sapiens, UniProt Q14671 828-1176, S863R;R864V;Q867E)
# Method in brief: as §1
# [5] = target: PUM1 PUF domain R1-NVR (Homo sapiens, UniProt Q14671 828-1176, S863N;R864V;Q867R)
# Method in brief: as §1
# [6] = target: PUM1 PUF domain R2-VWP (Homo sapiens, UniProt Q14671 828-1176, N899V;Y900W;Q903P)
# Method in brief: as §1
# [7] = target: PUM1 PUF domain R5-RKM (Homo sapiens, UniProt Q14671 828-1176, C1007R;R1008K;Q1011M)
# Method in brief: as §1
# [8] = target: PUM1 PUF domain R4-YRM (Homo sapiens, UniProt Q14671 828-1176, N971Y;H972R;Q975M)
# Method in brief: as §1
# [9] = target: PUM1 PUF domain R8-FWR (Homo sapiens, UniProt Q14671 828-1176, N1122F;Y1123W;Q1126R)
# Method in brief: as §1
# [10] = target: PUM1 PUF domain R5-AYM (Homo sapiens, UniProt Q14671 828-1176, C1007A;R1008Y;Q1011M)
# Method in brief: as §1
# Sequence of PUM1 PUF domain R1-RVE (Q14671 828-1176 S863R/R864V/Q867E): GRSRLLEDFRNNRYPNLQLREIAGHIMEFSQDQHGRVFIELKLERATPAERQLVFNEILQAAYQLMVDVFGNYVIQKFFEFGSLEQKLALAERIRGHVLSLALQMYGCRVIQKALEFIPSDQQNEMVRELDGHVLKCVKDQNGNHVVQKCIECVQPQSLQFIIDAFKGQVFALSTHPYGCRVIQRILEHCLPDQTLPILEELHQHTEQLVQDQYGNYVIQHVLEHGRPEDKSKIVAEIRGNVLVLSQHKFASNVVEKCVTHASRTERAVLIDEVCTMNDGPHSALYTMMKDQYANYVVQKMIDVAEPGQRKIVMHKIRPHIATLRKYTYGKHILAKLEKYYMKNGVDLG
# Sequence of PUM1 PUF domain R5-RQR (Q14671 828-1176 C1007R/R1008Q/Q1011R): as the sequence (Q14671 828-1176 S863R/R864V/Q867E) above, with R36S, V37R, E40Q, C180R, R181Q, Q184R counted along it
# Sequence of PUM1 PUF domain R7-ECA (Q14671 828-1176 S1079E/N1080C/E1083A): as the sequence (Q14671 828-1176 S863R/R864V/Q867E) above, with R36S, V37R, E40Q, S252E, N253C, E256A counted along it
# Sequence of PUM1 PUF domain R1-NVR (Q14671 828-1176 S863N/R864V/Q867R): as the sequence (Q14671 828-1176 S863R/R864V/Q867E) above, with R36N, E40R counted along it
# Sequence of PUM1 PUF domain R8-FWR (Q14671 828-1176 N1122F/Y1123W/Q1126R): as the sequence (Q14671 828-1176 S863R/R864V/Q867E) above, with R36S, V37R, E40Q, N295F, Y296W, Q299R counted along it
# Sequence of PUM1 PUF domain R3-ARV (Q14671 828-1176 C935A/Q939V): as the sequence (Q14671 828-1176 S863R/R864V/Q867E) above, with R36S, V37R, E40Q, C108A, Q112V counted along it
# Sequence of PUM1 PUF domain R5-RKM (Q14671 828-1176 C1007R/R1008K/Q1011M): as the sequence (Q14671 828-1176 S863R/R864V/Q867E) above, with R36S, V37R, E40Q, C180R, R181K, Q184M counted along it
# Sequence of PUM1 PUF domain R5-AYM (Q14671 828-1176 C1007A/R1008Y/Q1011M): as the sequence (Q14671 828-1176 S863R/R864V/Q867E) above, with R36S, V37R, E40Q, C180A, R181Y, Q184M counted along it
# Sequence of PUM1 PUF domain R2-VWP (Q14671 828-1176 N899V/Y900W/Q903P): as the sequence (Q14671 828-1176 S863R/R864V/Q867E) above, with R36S, V37R, E40Q, N72V, Y73W, Q76P counted along it
# Sequence of PUM1 PUF domain R4-YRM (Q14671 828-1176 N971Y/H972R/Q975M): as the sequence (Q14671 828-1176 S863R/R864V/Q867E) above, with R36S, V37R, E40Q, N144Y, H145R, Q148M counted along it
sequence,measurement,setting,value
GGCUAGAACUAGUGGAUCCCCCGGCGCCCGGCGGCUCGAGCCCGGGUAAGUCUAAAUAGUCUGCAUGCCGCCGGGCGCCAUGCCUGCAGGUCGACUCUAGAAAACAUG,binding signal,[1],1.26 log2 enrichment (interaction score)
GGCUAGAACUAGUGGAUCCCCCGGCGCCCGGCGGCUCGAGCCCGGGUAAGUGUUAAUAGUCUGCAUGCCGCCGGGCGCCAUGCCUGCAGGUCGACUCUAGAAAACAUG,binding signal,[2],4.81 log2 enrichment (interaction score)
GGCUAGAACUAGUGGAUCCCCCGGCGCCCGGCGGCUCGAGCCCGGGUAAGUGUAAUUAGUCUGCAUGCCGCCGGGCGCCAUGCCUGCAGGUCGACUCUAGAAAACAUG,binding signal,[3],1.96 log2 enrichment (interaction score)
GGCUAGAACUAGUGGAUCCCCCGGCGCCCGGCGGCUCGAGCCCGGGUAAGUGUAAAUUGUCUGCAUGCCGCCGGGCGCCAUGCCUGCAGGUCGACUCUAGAAAACAUG,binding signal,[4],2.57 log2 enrichment (interaction score)
same,binding signal,[5],3.93 log2 enrichment (interaction score)
GGCUAGAACUAGUGGAUCCCCCGGCGCCCGGCGGCUCGAGCCCGGGUAAGUGUAAAAAGUCUGCAUGCCGCCGGGCGCCAUGCCUGCAGGUCGACUCUAGAAAACAUG,binding signal,[6],4.15 log2 enrichment (interaction score)
GGCUAGAACUAGUGGAUCCCCCGGCGCCCGGCGGCUCGAGCCCGGGUAAGUGUAAAUCGUCUGCAUGCCGCCGGGCGCCAUGCCUGCAGGUCGACUCUAGAAAACAUG,binding signal,[4],2.37 log2 enrichment (interaction score)
same,binding signal,[5],5.44 log2 enrichment (interaction score)
GGCUAGAACUAGUGGAUCCCCCGGCGCCCGGCGGCUCGAGCCCGGGUAAGUGUAAAUGGUCUGCAUGCCGCCGGGCGCCAUGCCUGCAGGUCGACUCUAGAAAACAUG,binding signal,[4],1.35 log2 enrichment (interaction score)
GGCUAGAACUAGUGGAUCCCCCGGCGCCCGGCGGCUCGAGCCCGGGUAAGUGUAAAUAGUCUGCAUGCCGCCGGGCGCCAUGCCUGCAGGUCGACUCUAGAAAACAUG,binding signal,[2],1 log2 enrichment (interaction score)
same,binding signal,[7],2.32 log2 enrichment (interaction score)
same,binding signal,[8],2.31 log2 enrichment (interaction score)
same,binding signal,[9],3.71 log2 enrichment (interaction score)
same,binding signal,[3],3.82 log2 enrichment (interaction score)
GGCUAGAACUAGUGGAUCCCCCGGCGCCCGGCGGCUCGAGCCCGGGUAAGUGUCAAUAGUCUGCAUGCCGCCGGGCGCCAUGCCUGCAGGUCGACUCUAGAAAACAUG,binding signal,[2],4.51 log2 enrichment (interaction score)
same,binding signal,[10],2.95 log2 enrichment (interaction score)
GGCUAGAACUAGUGGAUCCCCCGGCGCCCGGCGGCUCGAGCCCGGGUAAGUUUAAAUAGUCUGCAUGCCGCCGGGCGCCAUGCCUGCAGGUCGACUCUAGAAAACAUG,binding signal,[1],3.96 log2 enrichment (interaction score)
GGCUAGAACUAGUGGAUCCCCCGGCGCCCGGCGGCUCGAGCCCGGGUAAGCGUAAAUAGUCUGCAUGCCGCCGGGCGCCAUGCCUGCAGGUCGACUCUAGAAAACAUG,binding signal,[9],3.91 log2 enrichment (interaction score)
